Inconclusive results are not listed. Calls of active or inactive are those of the source. Calls follow the shape of the dose curve; as a rule, active = well fitted curve in the direction sought with a large enough effect in the repeat runs; inconclusive = weak or mixed curves; inactive = no such curve, though single readings can be large; an effect the other way counts as inactive or inconclusive.
Legend:
[1] = Human pregnane X receptor (PXR) small molecule agonists, qHTS cell viability counter screen (AID 1346977); also: nearly all actives have a fitted effect of over 50% in size; also: potency is read from the fitted curve at half-maximal effect; as to activity change, negative = cytotoxicity: % is scaled to controls: 0 for no effect and ±100 for the full control effect
How it was run: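 Same-well viability read: CellTiter-Fluor added after 23 hr compound exposure, fluorescence measured 1 hr later. Cells were PXR-Luc HepG2 seeded at 2,000/well in 5% charcoal-stripped FBS medium, rested 5 hr before dosing at 37 C.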

[2] = Caspase-3/7 induction in HepG2 cells by small molecules, qHTS assay (AID 1346978); also: % is scaled to controls: 0 for no effect and ±100 for the full control effect; nearly all actives have a fitted effect of over 15% in size
How it was run: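 Wild-type HepG2 cells (2,000/well) were settled 5 h at 37 C, 5% CO2, then exposed to compounds in DMSO for 17 h. Caspase-3/7 activity was read by luminescence 30 min after adding Caspase-Glo 3/7 reagent at room temperature.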

[3] = Caspase-3/7 induction in CHO-K1 cells by small molecules, qHTS cell viability counter screen (AID 1346979); also: nearly all actives have a fitted effect of over 35% in size; also: potency is read from the fitted curve at half-maximal effect; as to activity change, negative = cytotoxicity: % is scaled to controls: 0 for no effect and ±100 for the full control effect
How it was run: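 Cytotoxicity counter screen: CellTiter-Fluor added to compound-treated wild-type CHO-K1 cells at 16 h (37C, 5% CO2), fluorescence measured 1 h later; same wells as caspase-3/7 measurement.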

[4] = Caspase-3/7 induction in CHO-K1 cells by small molecules, qHTS assay (AID 1346980); also: % is scaled to controls: 0 for no effect and ±100 for the full control effect; nearly all actives have a fitted effect of over 15% in size
How it was run: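 Wild-type cells were seeded at 1,500 per well and settled 5 hr at 37 C, 5% CO2, then exposed to DMSO-dissolved compounds for 17 hr. Caspase-Glo 3/7 reagent was added, and luminescence was read after 30min at room temperature.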

[5] = Caspase-3/7 induction in HepG2 cells by small molecules, qHTS cell viability counter screen (AID 1346981); also: series mostly up to about 92 µM; % is scaled to controls: 0 for no effect and ±100 for the full control effect; nearly all actives have a fitted effect of over 30% in size
How it was run: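 Wild-type HepG2 cells (2,000/well) were allowed to settle for 5 hr at 37 C, 5% CO2, then dosed with compounds in DMSO by pin transfer. After 16 hr at 37 C, CellTiter-Fluor was added and fluorescence read 1 hr later.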

[6] = molecular target: Nuclear receptor subfamily 1 group I member 2 (Homo sapiens) (UniProt O75469); test: Human pregnane X receptor (PXR) small molecule agonists, qHTS assay (AID 1346982); also: nearly all actives have a fitted effect of over 35% in size; also: potency is read from the fitted curve at half-maximal effect; as to activation: % is scaled to controls: 0 for no effect and ±100 for the full control effect
How it was run: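 PXR-Luc HepG2 cells (CYP3A4 promoter-driven luciferase) were seeded in medium with 5% charcoal-stripped FBS, left 5 hr at 37 C, then exposed to compounds in DMSO for 24 hr. Luminescence was read after ONE-Glo addition.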

[7] = molecular target: Cytochrome P450 2D6 (Homo sapiens) (UniProt P10635); test: Cytochrome P450 Family 2 Subfamily D Member 6 (CYP2D6) small molecule antagonists: luciferase reporter qHTS assay (AID 1671196); also: nearly all actives have a fitted effect of over 50% in size; also: potency is read from the fitted curve at half-maximal effect; as to activity change, negative = inhibition: series mostly up to about 120 µM; % is scaled to controls: 0 for no effect and ±100 for the full control effect
How it was run: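 CYP2D6 enzyme–substrate mix was held with compound for 10 min at room temperature, then NADPH regeneration solution was added and the reaction ran 1 h at room temperature. Luciferin product was detected by luminescence after 20 min with detection reagent.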

[8] = molecular target: Nuclear receptor subfamily 1 group I member 2 (Homo sapiens) (UniProt O75469); test: CYP3A4 induction through human pregnane X receptor (PXR) by small molecules, qHTS assay (AID 1346984); also: nearly all actives have a fitted effect of over 40% in size; also: potency is read from the fitted curve at half-maximal effect
How it was run: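 DPX-2 cells (HepG2 co-transfected with PXR and CYP3A4 promoter-luciferase) treated with compounds 24 h at 37C; luciferin-IPA CYP3A4 substrate 3uM final added for 3 h, then One-Glo; luminescence read. qHTS format.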

[9] = molecular target: Nuclear receptor subfamily 1 group I member 2 (Homo sapiens) (UniProt O75469); test: Human pregnane X receptor (PXR) activation by small molecules, qHTS assay (AID 1346985); also: potency is read from the fitted curve at half-maximal effect; nearly all actives have a fitted effect of over 40% in size
How it was run: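 DPX-2 cells (HepG2 co-transfected with a PXR response element and a CYP3A4-promoter luciferase construct) were seeded at 2,000 per well, rested 5 hr at 37C, then exposed to DMSO-dissolved compounds for 24 hr. Activation was read as luciferase luminescence.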

[10] = molecular target: Nuclear receptor subfamily 1 group I member 2 (Rattus norvegicus) (UniProt Q9R1A7); test: Rat pregnane X receptor (rPXR) activation by small molecules, qHTS assay (AID 1346983); conditions: rPXR luciferase reporter cells, One-Glo luminescence, 24 h; max activation: stronger effect = higher value; also: % is scaled to controls: 0 for no effect and ±100 for the full control effect; nearly all actives have a fitted effect of over 20% in size
How it was run: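 Cell-based rPXR luciferase reporter assay, 2,000 cells per well, rested 5hr at 37 C before compound addition in DMSO, then 24 hr at 37 C. One-Glo reagent was added and luminescence read after 30 min at room temperature.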

Chain of Nuclear receptor subfamily 1 group I member 2 (Rattus norvegicus) (Q9R1A7 whole entry, looked up): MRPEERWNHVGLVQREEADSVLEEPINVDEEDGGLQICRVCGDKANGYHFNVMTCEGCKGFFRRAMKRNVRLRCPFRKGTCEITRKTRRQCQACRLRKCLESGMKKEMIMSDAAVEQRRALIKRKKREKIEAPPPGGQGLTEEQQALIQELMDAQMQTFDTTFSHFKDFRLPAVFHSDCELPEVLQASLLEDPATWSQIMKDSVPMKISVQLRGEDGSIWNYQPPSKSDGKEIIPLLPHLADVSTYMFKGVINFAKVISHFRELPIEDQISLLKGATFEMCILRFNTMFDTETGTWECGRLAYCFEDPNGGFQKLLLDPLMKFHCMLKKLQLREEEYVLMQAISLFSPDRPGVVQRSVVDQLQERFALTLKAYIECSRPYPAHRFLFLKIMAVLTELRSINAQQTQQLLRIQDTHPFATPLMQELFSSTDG
Chain of Cytochrome P450 2D6 (Homo sapiens) (P10635 whole entry, looked up): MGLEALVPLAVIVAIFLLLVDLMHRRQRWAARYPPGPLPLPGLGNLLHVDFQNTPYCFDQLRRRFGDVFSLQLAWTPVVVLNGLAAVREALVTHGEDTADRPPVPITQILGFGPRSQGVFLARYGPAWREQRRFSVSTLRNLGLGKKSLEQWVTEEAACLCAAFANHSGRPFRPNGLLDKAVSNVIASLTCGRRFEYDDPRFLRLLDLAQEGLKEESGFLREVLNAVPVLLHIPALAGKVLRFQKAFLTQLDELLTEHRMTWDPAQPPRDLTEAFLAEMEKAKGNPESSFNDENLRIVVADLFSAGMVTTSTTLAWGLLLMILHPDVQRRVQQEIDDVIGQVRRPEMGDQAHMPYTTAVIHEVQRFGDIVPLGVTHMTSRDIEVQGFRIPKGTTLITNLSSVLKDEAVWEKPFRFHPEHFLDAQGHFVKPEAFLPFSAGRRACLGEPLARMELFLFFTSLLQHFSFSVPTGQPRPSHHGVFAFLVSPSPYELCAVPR
Chain of Nuclear receptor subfamily 1 group I member 2 (Homo sapiens) (O75469 whole entry, looked up): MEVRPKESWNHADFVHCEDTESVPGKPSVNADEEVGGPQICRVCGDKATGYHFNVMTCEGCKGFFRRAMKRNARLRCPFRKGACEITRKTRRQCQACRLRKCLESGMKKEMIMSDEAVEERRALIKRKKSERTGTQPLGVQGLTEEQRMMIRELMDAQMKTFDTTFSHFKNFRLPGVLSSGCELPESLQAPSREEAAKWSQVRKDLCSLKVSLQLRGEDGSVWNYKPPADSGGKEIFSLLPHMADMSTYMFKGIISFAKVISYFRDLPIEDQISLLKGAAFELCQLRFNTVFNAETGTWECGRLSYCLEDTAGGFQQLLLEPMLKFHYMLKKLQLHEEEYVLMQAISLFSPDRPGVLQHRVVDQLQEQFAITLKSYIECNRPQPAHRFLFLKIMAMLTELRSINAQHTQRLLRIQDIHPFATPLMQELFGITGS

CCCCCCOC(=O)CCC
inactive: Potency [1] | outcome [2] | Potency [3] | Potency [4] | Potency [5] | Potency [6] | Potency [7]

O=c1c2ccccc2nnn1CCl
inactive: Potency [1] | outcome [2] | Potency [3] | Potency [4] | Potency [5]
active: Potency [6] 61.1 µM | Potency [7] 14.2 µM

C=C(C)C(=O)OC(C)C
inactive: Potency [1] | outcome [2] | Potency [3] | Potency [4] | Potency [5] | Potency [6] | Potency [7]

CC(=O)O[C@@H]1C(=O)O[C@@H]2[C@H]1OC(=O)[C@@H]2OC(C)=O
inactive: Potency [1] | outcome [2] | Potency [3] | Potency [4] | Potency [5] | Potency [6] | Potency [7]

CN1CCN(C2=Nc3ccccc3Sc3ccc(Cl)cc32)CC1
active: Potency [8] 22.4 µM | Potency [9] 25.1 µM | Potency [7] 15.5 µM
inactive: Potency [1] | outcome [2] | Potency [3] | Potency [4] | Potency [5]

CC(C)CCCCCCOC(=O)c1ccc(C(=O)OCCCCCCC(C)C)c(C(=O)OCCCCCCC(C)C)c1
inactive: Potency [1] | outcome [2] | Potency [3] | Potency [4] | Potency [5] | Potency [6] | Potency [7]

CCCCCCCC/C=C\CCCCCCCC(N)=O
active: Potency [6] 15.3 µM
inactive: Potency [1] | outcome [2] | Potency [3] | Potency [4]

CC(O)C1CCCCC1 (stereo unspecified)
inactive: Potency [1] | outcome [2] | Potency [3] | Potency [4] | Potency [6]

CC(C)CC=O
inactive: Potency [1] | outcome [2] | Potency [3] | Potency [4] | Potency [5] | Potency [6] | Potency [7]

CCN(CCO)CCCC(C)Nc1ccnc2cc(Cl)ccc12 (stereo unspecified)
inactive: activity change, negative = cytotoxicity [1] 4.23% [at 8.39 µM] | caspase activation [2] 0.0326% [at 8.39 µM] | activity change, negative = cytotoxicity [3] 0.797% [at 8.39 µM] | caspase-3/7 activation [4] -0.893% [at 8.39 µM] | activity change, negative = cytotoxicity [5] 3.29% [at 8.39 µM] | max activation [10] -3.7%

CCCCCCCCCC(=O)OCC
inactive: Potency [1] | outcome [2] | Potency [3] | Potency [4] | Potency [5] | Potency [6] | Potency [7]

OCC1CC2CC1C1CCC(CO)C21 (stereo unspecified)
inactive: Potency [1] | outcome [2] | Potency [3] | Potency [4] | Potency [5] | Potency [6] | Potency [7]

CC(C)c1ccccc1C(C)C
inactive: Potency [1] | outcome [2] | Potency [3] | Potency [4] | Potency [6]

O=C(NN1CCCC1)NS(=O)(=O)c1ccc(Cl)cc1
inactive: Potency [1] | outcome [2] | Potency [3] | Potency [4] | Potency [5] | Potency [6] | Potency [7]

O=C(C(=O)c1ccc(Br)cc1)c1ccc(Br)cc1
inactive: activity change, negative = cytotoxicity [1] -1.5% [at 19 µM] | caspase activation [2] -0.0549% [at 19 µM] | activity change, negative = cytotoxicity [3] 1.57% [at 19 µM] | caspase-3/7 activation [4] 0.394% [at 19 µM] | activation [6] 1.54% [at 19 µM] | activity change, negative = inhibition [7] 1.74% [at 23.6 µM]

O=C(O)c1cccc(N(Cc2cccnc2)c2ccc(OC(F)F)c(OC(F)F)c2)c1
inactive: Potency [1] | outcome [2] | Potency [4]
active: Potency [3] 68.6 µM | Potency [6] 43.3 µM

COc1ccc([C@@H]2Sc3ccccc3N(CCN(C)C)C(=O)[C@@H]2OC(C)=O)cc1
inactive: Potency [1] | outcome [2] | Potency [3] | Potency [4] | Potency [5] | max activation [10] -0.277%

CCOC(=O)CC(=O)c1cc(F)c(Cl)nc1Cl
inactive: Potency [1] | outcome [2] | Potency [3] | Potency [4] | Potency [5] | Potency [6] | Potency [7]

O=[N+]([O-])c1cc[n+]([O-])cc1
inactive: outcome [2] | Potency [4] | Potency [6]
active: Potency [1] 54.5 µM | Potency [3] 38.6 µM

CC(C)(C)c1ccc(S)cc1
inactive: Potency [1] | outcome [2] | Potency [3] | Potency [4] | Potency [6] | Potency [7]

CCCCCCCCCCCCCCCCCBr
inactive: activity change, negative = cytotoxicity [1] 1.63% [at 19 µM] | caspase activation [2] 0.0731% [at 19 µM] | activity change, negative = cytotoxicity [3] 6.07% [at 19 µM] | activity change, negative = cytotoxicity [5] 2.8% [at 19 µM] | activation [6] 1.46% [at 19 µM] | activity change, negative = inhibition [7] -1.15% [at 23.6 µM]

CCOC(=O)CC(C)C
inactive: Potency [1] | outcome [2] | Potency [3] | Potency [6]

CC(=O)SCc1ccco1
inactive: Potency [1] | outcome [2] | Potency [3] | Potency [5] | Potency [6]

Cc1cccc(OCCOc2cccc(C)c2)c1
active: Potency [6] 18.3 µM
inactive: Potency [1] | outcome [2] | Potency [3] | Potency [4] | Potency [7]

CC(C)(C)c1cc(CCC(=O)OCC(COC(=O)CCc2cc(C(C)(C)C)c(O)c(C(C)(C)C)c2)(COC(=O)CCc2cc(C(C)(C)C)c(O)c(C(C)(C)C)c2)COC(=O)CCc2cc(C(C)(C)C)c(O)c(C(C)(C)C)c2)cc(C(C)(C)C)c1O
inactive: Potency [1] | outcome [2] | Potency [3] | Potency [6] | Potency [7]

CCCCCCCCN(C)C
inactive: Potency [1] | outcome [2] | Potency [3] | Potency [4] | Potency [6] | Potency [7]

COC(=O)CSc1cc(N=c2sc(=O)n3n2CCCC3)c(F)cc1Cl
inactive: Potency [1] | outcome [2] | Potency [3] | Potency [5] | Potency [6]
active: Potency [7] 63.3 µM

CCCCCCc1ccc(N)cc1
active: Potency [6] 30.6 µM
inactive: Potency [1] | outcome [2] | Potency [3]

NC(N)=NN=C(/C=C/c1ccc([N+](=O)[O-])o1)/C=C/c1ccc([N+](=O)[O-])o1
inactive: outcome [2] | max activation [10] -21.7% | Potency [8]
active: Potency [1] 6.68 µM | Potency [3] 5.31 µM | Potency [6] 2.66 µM | Potency [7] 15.5 µM

From PubChem BioAssay (Tox21)
